Here are results for 6 compounds from PubChem BioAssay (EPA / NIEHS).

As a reminder, the AC50 is the midpoint of the concentration-response curve, whichever way the signal moves.

Active and inactive are the calls of the source. Rule for the calls: active = hit-call score of the fitted dose curve at least 0.9, where 1 is the maximum; inactive = score below 0.9.

Holding throughout (settings): mRNA level, 48 h; actives raise or lower the signal
Read-out in assay [1]: Heat shock 70 kDa protein 1 (HSPA1A), gene 3303
Briefly: LTEA_HepaRG_HSPA1A: Life Technologies and Expression Analysis (LTEA) Assay for Heat shock 70 kDa protein 1 (HSPA1A) using HepaRG (AID 2283502). The gist of the method: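 HSPA1A induction in human HepaRG liver cells is measured after 48 h of chemical treatment (100 uM maximum, 0.5% DMSO vehicle). Expression comes from qRT-PCR normalized to endogenous controls.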

Read-out in assay [2]: Hypoxia-inducible factor 1-alpha (Homo sapiens) (UniProt Q16665)
In words: LTEA_HepaRG_HIF1A: Life Technologies and Expression Analysis (LTEA) Assay for Hypoxia-inducible factor 1 (HIF1A) Trancription factor using HepaRG (AID 2283503). The gist of the method: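 HepaRG, 48 h exposure, 8-pt half-log series from 100 uM, 0.5% DMSO vehicle, duplicates. Readout: HIF1A transcript by qRT-PCR (Fluidigm array), housekeeping-normalised. Bidirectional curve fit vs DMSO baseline.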

Read-out in assay [3]: 3-Hydroxy-3-Methylglutaryl-CoA Synthase 2 (HMGCS2), HMGCS2 (gene 3158)
In words: LTEA_HepaRG_HMGCS2: Life Technologies and Expression Analysis (LTEA) Assay for 3-Hydroxy-3-Methylglutaryl-CoA Synthase 2 (HMGCS2) using HepaRG (AID 2283504). In short, it runs like this: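 HepaRG, plated 48 h then switched to serum-free induction media; cmpd 8-pt, max 100 uM, 1/2-log, 0.5% DMSO, n=2, 48 h. HMGCS2 mRNA by Fluidigm TaqMan qRT-PCR, ACTB/GAPDH/POLR2A norm; bidirectional fit vs DMSO.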

Read-out in a further assay: HGF (gene 3082)
Briefly: LTEA_HepaRG_HGF: Life Technologies and Expression Analysis (LTEA) Assay for Hepatocyte Growth Facto (HGF) using HepaRG (AID 2283505). In short, it runs like this:
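Read-out is HGF transcript level by qRT-PCR, normalized to three housekeeping genes, fitted bidirectionally against 0.5% DMSO vehicle. Human HepaRG cells received test chemicals for 48 h at up to 100 uM.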

Read-out in assay [4]: Insulin Like Growth Factor 1 (IGF1), IGF1 (gene 3479)
In words: LTEA_HepaRG_IGF1: Life Technologies and Expression Analysis (LTEA) Assay for Insulin Like Growth Factor 1 (IGF1) using HepaRG (AID 2283506). The gist of the method:
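Using human HepaRG liver cells, IGF1 transcript induction or suppression is measured 48 h after dosing across eight concentrations capped at 100 uM. Values derive from bidirectional concentration-response fitting with DMSO as baseline.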

Read-out in assay [5]: Intercellular Adhesion Molecule 1 (ICAM1), ICAM1 (gene 3383)
Briefly: LTEA_HepaRG_ICAM1: Life Technologies and Expression Analysis (LTEA) Assay for Intercellular Adhesion Molecule 1 (ICAM1) using HepaRG (AID 2283507). The gist of the method:
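Readout is qRT-PCR mRNA level, normalized to three housekeeping genes and fitted bidirectionally against 0.5% DMSO vehicle. Human HepaRG cultures received compound for 48 h, top concentration 100 uM with half-log dilutions.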

Read-out in assay [6]: Interleukin 6 (IL6), IL6 (gene 3569)
Briefly: LTEA_HepaRG_IL6: Life Technologies and Expression Analysis (LTEA) Assay for Interleukin 6 (IL6) using HepaRG (AID 2283509). In short, it runs like this: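 HepaRG, ~100,000 cells/well, 48 h pre-culture; serum-free induction medium; cmpd 8-pt half-log from 100 uM, 0.5% DMSO, duplicate, 48 h. Lysis in RLT, TaqMan qRT-PCR; gain or loss vs DMSO.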

Read-out in assay [7]: Interleukin 6 Receptor (IL6R), IL6R (gene 3570)
Briefly: LTEA_HepaRG_IL6R: Life Technologies and Expression Analysis (LTEA) Assay for Interleukin 6 Receptor (IL6R) using HepaRG (AID 2283510). The gist of the method:
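Concentration-response in human liver HepaRG cells: eight concentrations from 100 uM downward by half-logs, 48 h exposure, 0.5% DMSO vehicle. IL6R mRNA change measured by qRT-PCR and fitted in both directions relative to vehicle.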

Read-out in assay [8]: Potassium channel subfamily K member 1 (KCNK1), KCNK1 (gene 3775)
Briefly: LTEA_HepaRG_KCNK1: Life Technologies and Expression Analysis (LTEA) Assay for Potassium channel subfamily K member 1 (KCNK1) using HepaRG (AID 2283511). The gist of the method:
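Gain or loss of KCNK1 mRNA is the read-out, quantified by qRT-PCR against three housekeeping genes after 48 h chemical treatment of human HepaRG liver cells. Concentrations ran from 100 uM downward in half-log steps, vehicle 0.5% DMSO.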

Read-out in assay [9]: Keratin 19 (KRT19), KRT19 (gene 3880)
Briefly: LTEA_HepaRG_KRT19: Life Technologies and Expression Analysis (LTEA) Assay for Keratin 19 (KRT19) using HepaRG (AID 2283512). In short, it runs like this: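 KRT19 transcript levels, measured by Fluidigm qRT-PCR against three housekeeping genes, are fitted for gain or loss of signal relative to DMSO. Human HepaRG cells receive test chemicals (top 100 uM, half-log steps, 0.5% DMSO) for 48 hours.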

Read-out in assay [10]: Lipase C (LIPC), LIPC (gene 3990)
In words: LTEA_HepaRG_LIPC: Life Technologies and Expression Analysis (LTEA) Assay for Lipase C (LIPC) using HepaRG (AID 2283514). The gist of the method: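 Read-out is LIPC transcript level by TaqMan qRT-PCR, normalized to three housekeeping genes, after 48 h chemical treatment of human HepaRG liver cells. Curves span eight concentrations topping at 100 uM; activity in either direction scored relative to 0.5% DMSO.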

Read-out in assay [11]: Lipoprotein lipase (LPL), LPL (gene 4023)
In words: LTEA_HepaRG_LPL: Life Technologies and Expression Analysis (LTEA) Assay for Lipoprotein lipase (LPL) using HepaRG (AID 2283515). The gist of the method: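 Read-out is LPL transcript level by qRT-PCR, normalized to three housekeeping genes and fitted bidirectionally against the DMSO control. Human HepaRG cells received chemicals for 48 h at up to 100 uM.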

Read-out in assay [12]: MicroRNA 122 (MIR122), gene 406906
In words: LTEA_HepaRG_MIR122: Life Technologies and Expression Analysis (LTEA) Assay for MicroRNA 122 (MIR122) using HepaRG (AID 2283516). Note: the transcript read is the microRNA miR-122. In short, it runs like this:
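HepaRG, 48 h exposure, 8-pt half-log from 100 uM, 0.5% DMSO; TaqMan qRT-PCR; bidirectional fit vs DMSO.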

Read-out in assay [13]: matrix metalloproteinase-10 (MMP10), MMP10 (gene 4319)
In words: LTEA_HepaRG_MMP10: Life Technologies and Expression Analysis (LTEA) Assay for matrix metalloproteinase-10 (MMP10) using HepaRG (AID 2283517). The gist of the method:
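Gain or loss of MMP10 mRNA is fitted relative to the 0.5% DMSO vehicle. The human hepatic line HepaRG receives a 48-hour serum-free exposure, in duplicate, with a maximum concentration of 100 uM.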

Read-out in assay [14]: matrix metalloproteinase-3 (MMP3), MMP3 (gene 4314)
Briefly: LTEA_HepaRG_MMP3: Life Technologies and Expression Analysis (LTEA) Assay for matrix metalloproteinase-3 (MMP3) using HepaRG (AID 2283519). The gist of the method: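 HepaRG, human; 48 h dosing, 8 conc. (max 100 uM, half-log), duplicate, 0.5% DMSO. Readout: MMP3 transcript by Fluidigm TaqMan qRT-PCR, ACTB/GAPDH/POLR2A-normalised. Gain or loss fitted vs DMSO.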

Read-out in assay [15]: Paternally Expressed 10 (PEG10), PEG10 (gene 23089)
In words: LTEA_HepaRG_PEG10: Life Technologies and Expression Analysis (LTEA) Assay for Paternally Expressed 10 (PEG10) using HepaRG (AID 2283520).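 For AC50: PEG10 transcript by qRT-PCR normalised to ACTB GAPDH and POLR2A.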 The gist of the method: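 Chemicals tested on HepaRG cells for 48 h, highest concentration 100 uM. PEG10 expression assessed by qRT-PCR relative to DMSO control.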

Read-out in assay [16]: Insulin-like growth factor-binding protein 1 (IGFBP1), IGFBP1 (gene 3484)
Briefly: LTEA_HepaRG_IGFBP1: Life Technologies and Expression Analysis (LTEA) Assay for Insulin-like growth factor-binding protein 1 (IGFBP1) using HepaRG (AID 2283508). The gist of the method: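 Thawed HepaRG cells are plated for 48 h, switched to serum-free induction medium, then dosed in duplicate for another 48 h (100 uM top, half-log steps). Lysates in RLT go to qRT-PCR, and gain or loss of signal is fitted relative to vehicle.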

Read-out in assay [17]: JUN Transcription Factor, JUN (gene 3725)
In words: LTEA_HepaRG_JUN: Life Technologies and Expression Analysis (LTEA) Assay for JUN Transcription Factor using HepaRG (AID 2283513). The gist of the method: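 Human HepaRG liver cells receive test chemicals in 0.5% DMSO for 48 h across an eight-point range topping at 100 uM. Expression changes in JUN are scored in both directions against the DMSO vehicle.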

Read-out in assay [18]: Nuclear factor NF-kappa-B p105 subunit (Homo sapiens) (UniProt P19838)
Briefly: LTEA_HepaRG_NFKB1: Life Technologies and Expression Analysis (LTEA) Assay for Nuclear Factor Kappa B Subunit 1 (NFKB1) using HepaRG (AID 2283521). The gist of the method:
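Differentiated human HepaRG cells were exposed for 48 h in serum-free induction medium to eight concentrations (top 100 uM, half-log steps, 0.5% DMSO), in duplicate. NFKB1 mRNA was measured by TaqMan qRT-PCR, normalized to ACTB/GAPDH/POLR2A, and fitted bidirectionally against DMSO.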

Sequence of Nuclear factor NF-kappa-B p105 subunit (Homo sapiens) (P19838 whole entry, looked up): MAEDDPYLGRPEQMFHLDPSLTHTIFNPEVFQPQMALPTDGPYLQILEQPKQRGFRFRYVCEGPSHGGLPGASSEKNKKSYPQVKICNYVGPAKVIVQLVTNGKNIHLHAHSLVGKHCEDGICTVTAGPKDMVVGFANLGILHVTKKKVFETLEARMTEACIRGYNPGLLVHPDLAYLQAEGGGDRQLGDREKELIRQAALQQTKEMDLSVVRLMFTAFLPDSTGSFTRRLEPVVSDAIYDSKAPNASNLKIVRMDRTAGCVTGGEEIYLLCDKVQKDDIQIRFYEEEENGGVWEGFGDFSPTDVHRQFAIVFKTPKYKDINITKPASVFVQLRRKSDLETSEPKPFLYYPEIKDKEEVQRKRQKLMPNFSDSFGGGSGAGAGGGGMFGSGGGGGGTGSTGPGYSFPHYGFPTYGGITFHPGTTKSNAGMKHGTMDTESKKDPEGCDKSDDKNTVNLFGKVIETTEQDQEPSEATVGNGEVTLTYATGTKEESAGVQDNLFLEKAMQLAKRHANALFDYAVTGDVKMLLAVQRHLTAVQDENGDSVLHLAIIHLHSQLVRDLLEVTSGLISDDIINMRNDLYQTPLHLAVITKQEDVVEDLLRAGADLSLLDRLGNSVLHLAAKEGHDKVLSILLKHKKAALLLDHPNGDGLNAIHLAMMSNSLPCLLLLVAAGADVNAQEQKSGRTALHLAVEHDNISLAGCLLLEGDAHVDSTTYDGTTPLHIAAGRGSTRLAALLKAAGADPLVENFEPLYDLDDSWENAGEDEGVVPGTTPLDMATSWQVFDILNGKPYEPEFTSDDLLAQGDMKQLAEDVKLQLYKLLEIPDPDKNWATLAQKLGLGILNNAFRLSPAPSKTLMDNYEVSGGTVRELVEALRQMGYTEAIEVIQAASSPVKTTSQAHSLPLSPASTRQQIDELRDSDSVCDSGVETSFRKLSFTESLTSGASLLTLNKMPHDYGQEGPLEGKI
Sequence of Hypoxia-inducible factor 1-alpha (Homo sapiens) (Q16665 whole entry, looked up): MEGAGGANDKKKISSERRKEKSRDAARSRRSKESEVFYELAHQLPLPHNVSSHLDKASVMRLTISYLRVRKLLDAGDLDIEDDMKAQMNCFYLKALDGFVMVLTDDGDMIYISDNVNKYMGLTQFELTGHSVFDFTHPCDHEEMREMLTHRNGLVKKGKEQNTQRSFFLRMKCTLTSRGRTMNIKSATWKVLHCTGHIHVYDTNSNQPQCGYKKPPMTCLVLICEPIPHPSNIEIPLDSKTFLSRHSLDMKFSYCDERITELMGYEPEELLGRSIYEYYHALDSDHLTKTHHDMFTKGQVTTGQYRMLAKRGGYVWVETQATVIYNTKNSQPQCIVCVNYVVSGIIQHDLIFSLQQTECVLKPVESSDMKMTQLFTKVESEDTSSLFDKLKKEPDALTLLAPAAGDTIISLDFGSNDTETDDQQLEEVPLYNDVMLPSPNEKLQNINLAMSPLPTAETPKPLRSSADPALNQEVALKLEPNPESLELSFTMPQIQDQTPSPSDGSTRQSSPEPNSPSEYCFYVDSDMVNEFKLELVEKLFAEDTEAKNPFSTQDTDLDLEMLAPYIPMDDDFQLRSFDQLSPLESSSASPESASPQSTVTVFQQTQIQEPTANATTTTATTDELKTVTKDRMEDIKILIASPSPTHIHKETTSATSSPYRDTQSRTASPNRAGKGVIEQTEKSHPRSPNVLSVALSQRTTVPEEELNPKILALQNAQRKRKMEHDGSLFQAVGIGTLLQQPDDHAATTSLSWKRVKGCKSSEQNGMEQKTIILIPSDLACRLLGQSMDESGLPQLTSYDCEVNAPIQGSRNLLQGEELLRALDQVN

On to `CCc1cnc(C2=NC(C)(C(C)C)C(=O)N2)c(C(=O)O)c1` (stereo unspecified), for which the call (in [1]; in assay [2]; in assay [3]; in the assay with HGF (gene 3082); in [4]; in [5]) was inactive. Further, the call in [6], in assay [7], in assay [8], in assay [9], in [10] and in assay [11] was inactive. Besides, the outcome in assay [12], in assay [13], in assay [14] and in assay [15] was inactive.

As for `CCOP(=S)(OCC)SCCSCC`, the compound was called inactive (in assay [1]; in [2]; in assay [3]; in the assay with HGF (gene 3082); in assay [5]; in assay [16]). Also, the outcome in assay [6], in assay [7], in [8], in assay [9], in assay [17] and in assay [10] was inactive. Moreover, the compound was called inactive in assay [11], in [12], in [13], in [14], in [15] and in assay [18].

As to `O=C(O)c1cc(Oc2ccc(C(F)(F)F)cc2Cl)ccc1[N+](=O)[O-]`, the compound was called inactive (in assay [1]; in assay [2]; with HGF (gene 3082); in assay [5]; in assay [16]; in assay [6]). For the same compound, the outcome in assay [7], in assay [8], in assay [9], in [17], in assay [10] and in assay [12] was inactive. The compound was called inactive in assay [13], in assay [14] and in assay [18]. Besides, the AC50 was 50 µM (active) in [3], 12.6 µM (active) in assay [11] and 50 µM (active) in assay [15].

For `CCOP(=S)(OCC)Oc1ccc2c(C)c(Cl)c(=O)oc2c1`, the call (in assay [1]; in assay [2]; with HGF (gene 3082); in assay [5]; in assay [6]; in [7]) was inactive. Further, the compound was classed as inactive in assay [8], in assay [11], in [13] and in assay [14]. The concentration at half-maximal activity (AC50) in assay [3] is 51.8 µM (active); in [4], 33.8 µM (active); in assay [9], 29.4 µM (active); in [10], 74.7 µM (active); in [12], 50 µM (active); in [15], 13.2 µM (active).

As for `CC(COc1ccc(Oc2ccccc2)cc1)Oc1ccccn1` (stereo unspecified), the compound was classed as inactive (in assay [1]; in assay [2]; with HGF (gene 3082); in assay [5]; in [6]; in assay [7]). Besides, the result in assay [8], in assay [9], in assay [10], in assay [11], in assay [12] and in assay [13] was inactive. Moreover, the call in assay [14], in assay [15] and in assay [18] was inactive. Further, the results for the AC50 in assay [3] and in [4] were 12.6 µM (active) and 32.8 µM (active), respectively.

Regarding `CC(C)N(C(=O)SCC(Cl)=C(Cl)Cl)C(C)C`, the call (in assay [1]; in assay [2]; in assay [3]; with HGF (gene 3082); in assay [4]; in assay [5]) was inactive. The outcome in [6], in assay [7], in [8], in assay [9], in assay [10] and in [11] was inactive. The compound was classed as inactive in assay [12], in assay [13], in [14] and in assay [15].
